# From PubChem BioAssay
# Phagocyt inh = inhibitors of macrophage phagocytosis, primary screen, imaging, J774A.1 cells, IgG beads; inhibition, % at 5 µM; J774A.1 macrophage IgG-bead phagocytosis; 110,000 tested, 0.07% active;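 active = inhibition above the mean of the plate negative controls plus 5 SD, cut at about 13% in these data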;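 note: phagocytic index as fraction of beads internalized from green versus red external bead signal; plate controls were DMSO negative control for no effect and cytochalasin-D positive control for full effect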
# Measles CPE = compounds protecting cells from measles virus cytopathic effect, primary screen, measles RdRp inhibitor project, single point, MLSMR library, absorbance; AID 841, 2007; protection (pct of control), % at 4 µM; Measles virus-infected cells, CPE protection; 140,000 tested, 1.5% active; in the data active = protection mostly above about 24%, no sharp cut-off; inactive = mostly below about 26%
# SDO1 yeast rescue = growth rescue of sdo1-depleted yeast, primary screen, S. cerevisiae, bone marrow failure model; S. cerevisiae sdo1-depleted JHY4D growth rescue, OD600 30 h; hits give high values; pdr5 snq2 efflux-pump mutant strain; 140,000 tested, 0.21% active; z-score at 10 µM;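 active = z-score above 3 at both the 24 hr and the 30 hr optical density reads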;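 note: z-score against mean and SD of all compound wells on the same plate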
# sdo1 rescue conf = SDO1-depleted yeast growth rescue, concentration-response, diseases of bone marrow failure, JHY4D, OD600; shares compounds with SDO1 yeast rescue; S. cerevisiae JHY4D (SDO1-depleted) growth rescue, 30 h; hits give high values; efflux-deficient strain, SNQ2 and PDR5 mutated; OD recovery (no concentration beside the values); 440 tested, 44% active; AID 949, 2007;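 active = yeast growth recovered at 30 hours, either rising with dose fitted slope above 0.001 or with average optical density gain above 0.07, some results past the limit were not filed as active; inactive = growth falling with dose or no effect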;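 note: gain in OD600 from 0 h to 30 h averaged across all seven doses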
# * marks the source's active call; other numbers are inactive results; nt = no result given. A selection: hits, their analogues and other compounds. The true share with any hit is near 1.8%.
SMILES,Phagocyt inh,Measles CPE,SDO1 yeast rescue,sdo1 rescue conf
CCc1cccc(Nc2c([N+](=O)[O-])cc(C(=O)N3CC(=O)Nc4ccccc43)cc2[N+](=O)[O-])c1,-7,4,1.1,nt
COc1ccccc1OCCC(=O)OCC(=O)Nc1ncc(Cl)cc1Cl,0,3,0.85,nt
Cc1ccc(F)cc1NCC(=O)Nc1ccc(Cl)cc1F,1,28,0.73,nt
CCOC(=O)c1nnn(-c2nonc2N)c1CN1CCc2ccccc2C1,0,38,11*,0.11*
CCOc1cccc(N(C(=O)Cc2cccs2)C(C(=O)NC2CCCCC2)c2cccn2C)c1 (configuration not stated),nt,13,-1.2,nt
COc1ccc(CCn2c(-c3ccco3)nc3ccccc3c2=O)cc1OC,nt,11,-1.5,nt
COc1ccc(C(=O)N=c2nc3ccccn3s2)cc1,-1,11,1.9,0.085*
CCOC(=S)SCC(=O)N1CCc2ccccc2C1C1C(=O)CC(C)(C)CC1=O (configuration not stated),-4,6,0.31,nt
O=C(NNS(=O)(=O)c1cccc(Cl)c1Cl)c1cccc(S(=O)(=O)N2CCOCC2)c1,-12,24,0.94,nt
COc1cccc(N(CC(=O)Nc2cccc(C(C)=O)c2)S(C)(=O)=O)c1,nt,4,1.2,nt
COc1cc(C2Nn3c(nnc3-c3ccccc3OC)S2)ccc1O (configuration not stated),nt,10,1.4,nt
CCCc1nc(SCC(=O)Nc2nc3c(s2)CCCC3)c2ccccc2n1,nt,14,-1.4,nt
Cc1cc(C)nc(Nc2n[nH]c(-c3ccccc3Br)n2)n1,-7,10,0.9,nt
COc1ccc(/C=N\NC(=O)COc2ccc(Cl)cc2Cl)c(C(=O)O)c1OC,-4,14,2.5,0.042
Cc1cc(C)cc(N(CCC#N)C(=O)CSc2nc3nc(C)cc(C)n3n2)c1,0,12,2,nt
CC(=O)Nc1ccc(SCC(=O)N(CCC#N)c2cc(C)cc(C)c2)cc1,1,9,3.9*,0.084*
Cc1cc(C)n(-c2ccc3cccc(NS(C)(=O)=O)c3n2)n1,0,16,-0.62,nt
CCOC(=O)N1CCN(C(=O)CCCOc2ccccc2)CC1,2,4,0,nt
COc1ccc(NS(=O)(=O)c2ccc3nc(COc4ccc(Cl)c(C)c4)[nH]c3c2)cc1,1,19,0.46,nt
COc1cc(CC(=O)N/N=C/c2ccc([N+](=O)[O-])cc2)c([N+](=O)[O-])cc1OC,-9,11,0.35,nt
O=c1cc(C(Cl)(Cl)Cl)oc2c1ccc1ccccc12,0,0,-1.8,nt
COc1cccc(-c2nnc(SCN3C(=O)c4ccccc4C3=O)n2C)c1,-2,11,-0.59,nt
CCOC(=O)N1CCC(NC(=O)C2CCN(S(=O)(=O)c3cnc[nH]3)CC2)CC1,-3,22,-0.06,nt
O=C(Cc1ccc(Cl)cc1)NCCCn1ccnc1,0,15,-0.58,nt
CCN(CC)S(=O)(=O)c1ccc(C(=O)Nc2cc3oc4ccccc4c3cc2OC)cc1,nt,12,1.2,0.02
SMILES,Phagocyt inh,Measles CPE,SDO1 yeast rescue,sdo1 rescue conf
Cc1cccc(-c2nc(CS(=O)CC(=O)NC3CCCC3)c(C)o2)c1 (configuration not stated),0,9,1.9,nt
O=C1c2ccccc2C(=O)C12OC2c1ccc(Cl)cc1Cl (configuration not stated),1,9,-1.9,nt
COc1ccc(C2NC(c3ccc(OC)c(OC)c3OC)C(C)C(=O)C2C)c(OC)c1OC (configuration not stated),nt,7,-0.36,nt
Cc1ccc2nc(C(F)OC(F)(F)F)[nH]c2c1 (configuration not stated),7,3,12*,0.041
Cc1ccc2cc(C#N)c(SCC(=O)Nc3ccc4sc(C)nc4c3)nc2c1,-1,4,2.2,0.1*
Cc1ccnc(NC(=O)c2sc3ccccc3c2Cl)c1,nt,6,3.9*,0.13*
CC(=O)N1CCc2cc(C(=O)CN3CCN(c4cccc(Cl)c4)CC3)ccc21,0,10,0.85,nt
CCCC(=O)c1ccc(-c2ccccc2)cc1,2,3,1.1,nt
Cc1nc(NC(N)=S)sc1C(=O)Nc1ccccc1,nt,50,1.2,nt
N#Cc1ccc(N/N=C/c2cn(-c3ccccc3)nc2-c2ccccc2)c([N+](=O)[O-])c1,nt,2,0.62,0.026
CCCCOc1ccc(C(=O)N/N=C/c2ccc(OCCN3CCCCC3)c(OC)c2)cc1,-3,5,9*,0.11*
CCOC(=O)C1CCCN(C(=O)c2ccccc2SCCOC)C1 (configuration not stated),0,9,1.6,0.081*
O=C(O)COc1ccccc1C1C2C(=O)N(c3ccccc3)C(=O)C2ON1c1ccccc1 (configuration not stated),-1,4,-0.02,nt
COc1ccc(C(=O)CSc2nnc(Cc3ccccc3)o2)cc1,1,7,7*,0.047
Cn1c2c(c(=O)n(C)c1=O)C1(C(=O)Nc3ccccc31)C(C#N)=C(N)O2 (configuration not stated),nt,31,-2.2,nt
Cc1nnc(NC(=O)Cn2cnc3c2c(=O)n(C)c(=O)n3C)s1,nt,8,-0.57,nt
CCOc1ccccc1NC(=O)CSc1ncnc2c1oc1ccccc12,4,4,0.13,nt
CC1Cc2ccccc2N1S(=O)(=O)c1ccc2c(c1)n(C)c(=O)c(=O)n2C (configuration not stated),-1,10,0.56,nt
Cc1cc(Cl)ccc1OCC(=O)OCC(=O)Nc1ccc(F)c([N+](=O)[O-])c1,0,22,-0.92,nt
Cc1ccc(NC(=S)NNC(=O)c2c(Cl)c(C)nn2C)cc1,-4,9,-0.06,nt
CC(C)(OC1OC(CO)C(O)C(O)C1O)[C@H]1Oc2ccc3ccc(=O)oc3c2[C@H]1O (some centres not stated),nt,3,0.48,nt
CC(CCc1ccccc1)NC(=O)CSc1nc(N)cc(N)n1 (configuration not stated),-1,19,13*,0.11*
CCn1c(C)nc2cc(-c3nnc(-c4c(-c5ccccc5)noc4C)o3)ccc21,-1,50*,-2.4,nt
COc1ccc(N2CC(C(=O)NCCCN3CCOCC3)CC2=O)cc1 (configuration not stated),nt,22,1.8,0.084*
S=C(Nc1ccccc1)Nc1nc2ccccc2n1CCOc1ccc(Br)cc1,-6,15,7.6*,0.089*
SMILES,Phagocyt inh,Measles CPE,SDO1 yeast rescue,sdo1 rescue conf
COc1ccc(C(=O)/C=C/c2ccc(N3CCCCC3)c([N+](=O)[O-])c2)cc1,-2,4,-0.38,nt
O=C(Nc1ccccc1)C1CC(=O)N(C2CCCCC2)C1 (configuration not stated),1,4,4.1*,0.053
CC1(C)NC(=O)N(CC(O)CN2C(=O)NC(C)(C)C2=O)C1=O,0,3,9.1*,0.13*
CCOc1cc(NC(=S)NCc2ccco2)c(OCC)cc1NC(=O)C1CC1,-6,37,0.49,nt
COCC(=O)Nc1sc2c(c1C(=O)OC)CCCC2,nt,32,-0.62,nt
O=S(=O)(O)c1nc2ccccc2n1CCOc1ccccc1,1,8,8.3*,0.035
S=C(NCc1ccco1)N/N=C/c1ccc(Cl)cc1,0,6,8.4*,0.079*
O=C(CSc1nnc(-c2ccco2)o1)c1ccc(F)c(F)c1,0,10,1.2,nt
CCC(C)NC(=O)c1ccccc1NC(=O)/C(=C/c1ccc(OC)cc1)c1ccccc1 (configuration not stated),-11,8,-0.98,nt
